A short description of assay [1]: P. berghei load reduction in hepatocytes – cell-based, HepG2, luciferase luminescence, HepG2 viability, primary screen (AID 624349; in the data active = parasite load remaining mostly below about 12%, no sharp cut-off; inactive = mostly above about 10%;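 note: 100% = mean of DMSO negative control wells on the same plate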). As to conditions: P. berghei liver stage in HepG2, luciferase luminescence, concentration not given here; parasite load remaining: stronger effect = lower value; viability: measured here: HepG2 viability without parasites.
Assay [2] can be described thus: viability loss with induced miR-34 in A549 – imaging, A549 dox-inducible miR-34, nuclei and caspase counts, primary screen (AID 1347080). To be noted: A549 miR-34 inducible, Hoechst nuclei count, 48 h.
Assay [3] can be described thus: compounds altering viability of human ES cells (AID 493140; call rule not given here;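 note: cells exposed to compounds for four days before counting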). As to conditions: human embryonic stem cell survival screen; stronger effect = higher value.
Setting [4] is: stronger effect = lower value, cell number ratio, induced over uninduced.
[5] abbreviates: measured here: relative caspase fold change +Dox/-Dox.
Setting [6] is: measured here: total cells with miR-34 induction, stronger effect = lower value.
Where [7] appears, read: measured here: total cells without miR-34 induction.

Where “and” joins values, the source holds several entries; their conditions need not be identical. Identical values can stand only once. Calls of active or inactive are those of the source.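 Rule for the calls, unless noted: active = compounds whose cell count with miR-34 switched on is under 0.7 times the count with it off; inactive = the rest.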

As a reminder, the viability is a read-out of living cells in per cent, often relative to untreated cells.

On to `CC(C)[N+]1(C)[C@@H]2CC[C@@H]1CC(OC(=O)C(CO)c1ccccc1)C2` (stereo not given in full), for which the parasite load remaining in assay [1] is 92% (inactive). In addition, the viability in assay [1] was determined as 107%. Moreover, the fold change in assay [2] (setting [4]) is 0.845 (inactive); in assay [2] (setting [5]), 1.32. Also, the cell count in assay [2] (setting [6]) was found to be 9220; in assay [2] (setting [7]) it was 10900.
In the case of `CC[C@H]1OC(=O)[C@H](C)[C@@H](OC2C[C@@](C)(OC)[C@@H](O)[C@H](C)O2)[C@H](C)[C@@H](O[C@@H]2O[C@H](C)C[C@H](N(C)C)[C@H]2O)[C@](C)(O)C[C@@H](C)/C(=N\OCOCCOC)[C@H](C)[C@@H](O)[C@]1(C)O` (stereo not given in full), in assay [1], the parasite load remaining was 75.3% (inactive). Moreover, the viability in assay [1] was found to be 93.9%. Further, the fold change is 0.893 (inactive) in assay [2] (setting [4]) and 1 in assay [2] (setting [5]). The cell count in assay [2] (setting [6]) was 9320; in assay [2] (setting [7]), 10400.
In the case of `CCCCCCCCCCCCCCCCCCOC[C@@H](O)COP(=O)([O-])OCC[N+](C)(C)C`, in assay [3], the survival was 71.2 (inactive). For the same compound, the fold change in assay [2] (setting [4]) was 0.968 (inactive); in assay [2] (setting [5]) it was 0.597. Besides, the cell count in assay [2] (setting [6]) turned out to be 5980; in assay [2] (setting [7]) it was 6180.
As to `COc1c2ccoc2nc2c(OC)c(OC[C@@H](O)C(C)(C)O)ccc12`, in assay [1], the parasite load remaining was 153% (inactive). Further, the viability in assay [1] is 90.5%. Besides, the fold change was 0.816 (inactive) in assay [2] (setting [4]) and 1.39 in assay [2] (setting [5]). Moreover, the results for the cell count in assay [2] (setting [6]) and in assay [2] (setting [7]) were 8040 and 9850, respectively.
For the compound `CC(C)(C)NCC(O)COc1cccc2c1CC(O)C(O)C2` (stereo not given), the parasite load remaining in assay [1] was 84.5% (inactive). Moreover, in assay [1], the viability was 104%. The fold change in assay [2] (setting [4]) was 0.89 (inactive); in assay [2] (setting [5]) it was 1.39. The cell count in assay [2] (setting [6]) came out at 8980; in assay [2] (setting [7]), 10100.
Take `CCCCC[C@H](O)/C=C/[C@H]1OC(O)C[C@H](O)[C@@H]1C/C=C\CCCC(=O)O` (stereo not given in full): the survival in assay [3] is 96.2 (inactive). Also, the fold change in assay [2] (setting [4]) was 0.852 (inactive); in assay [2] (setting [5]), 1.59. Further, the cell count worked out at 5370 in assay [2] (setting [6]) and 6300 in assay [2] (setting [7]).
As to `CC1(C)S[C@@H]2[C@H](NC(=O)[C@H](N)c3ccccc3)C(=O)N2[C@H]1C(=O)OC1OC(=O)c2ccccc21` (stereo not given in full), the survival in assay [3] is 7.92 (inactive). Moreover, in assay [1], the parasite load remaining was 114% (inactive). In addition, the viability in assay [1] came to 77.4%. For the same compound, the fold change in assay [2] (setting [4]) is 0.95 (inactive); in assay [2] (setting [5]), 0.554. The cell count in assay [2] (setting [6]) is 8670; in assay [2] (setting [7]) it was 9130.
In the case of `COc1ccc(CC(C)(N)C(=O)O)cc1OC` (stereo not given), in assay [3], the survival is 17 (inactive). For the same compound, the parasite load remaining in assay [1] is 64.7% (inactive). Also, the viability in assay [1] was determined as 74.8%. Also, the fold change in assay [2] (setting [4]) was 0.962 (inactive); in assay [2] (setting [5]) it was 0.938. For the same compound, the cell count in assay [2] (setting [6]) is 9190; in assay [2] (setting [7]) it was 9550.
Regarding `CC/C=C\C/C=C\C/C=C\C/C=C\C/C=C\C/C=C\CCC(=O)O[C@H](COCCCCCCCCCCCCCCCC)COP(=O)([O-])OCC[N+](C)(C)C`, the survival in assay [3] is 68.5 (inactive). In addition, the results for the fold change in assay [2] (setting [4]) and in assay [2] (setting [5]) were 1.06 (inactive) and 1.37, respectively. Also, the results for the cell count in assay [2] (setting [6]) and in assay [2] (setting [7]) were 5710 and 5380, respectively.
Consider `C=Cc1c(C)c2cc3nc(cc4[nH]c(cc5nc(cc1[nH]2)C(C)=C5CCC(=O)O)c(CCC(=O)O)c4C)[C@@]1(C)C3=CC=C(C(=O)OC)C1C(=O)OC` (stereo not given in full), for which, in assay [1], the parasite load remaining was 82.4% (inactive). Besides, in assay [1], the viability is 67.8%. For the same compound, the figures for the fold change in assay [2] (setting [4]) and in assay [2] (setting [5]) were 0.97 (inactive) and 1.04, respectively. The cell count in assay [2] (setting [6]) came out at 9050; in assay [2] (setting [7]), 9330.
`CCCCC[C@H](O)/C=C/[C@@H]1[C@@H](C/C=C\CCCC(=O)O)[C@H]2CO[C@@H]1C2`: the survival in assay [3] is 104 (inactive). Besides, the fold change is 0.992 (inactive) in assay [2] (setting [4]) and 1.22 in assay [2] (setting [5]). Also, the cell count in assay [2] (setting [6]) is 5990; in assay [2] (setting [7]), 6040.
Regarding `S=C(NC1CCCCC1)N1CCC(C2C=NC=N2)CC1` (stereo not given), the survival in assay [3] was 6.25 (inactive). In assay [1], the parasite load remaining was 49.2% (inactive). In addition, the viability in assay [1] was found to be 96.4%. Further, the fold change in assay [2] (setting [4]) is 0.857 (inactive); in assay [2] (setting [5]), 1.52. Further, the cell count in assay [2] (setting [6]) was 8240; in assay [2] (setting [7]), 9620.
Take `CCCCCCCCCCCCCCCCOCC(COP(=O)([O-])OCC[N+](C)(C)C)OC` (stereo not given): the survival in assay [3] was 64.4 (inactive). The fold change is 0.921 (inactive) in assay [2] (setting [4]) and 1.04 in assay [2] (setting [5]). In addition, the cell count in assay [2] (setting [6]) amounted to 5520; in assay [2] (setting [7]), 5990.
`O=c1cc(-c2ccc(O)cc2)oc2c(C3O[C@H](CO)[C@@H](O)[C@H](O)[C@H]3O)c(O)cc(O)c12` (stereo not given in full): the survival in assay [3] is 3.5 (inactive). Further, the parasite load remaining in assay [1] is 96.7% (inactive). The viability in assay [1] worked out at 101%. For the same compound, the figures for the fold change in assay [2] (setting [4]) and in assay [2] (setting [5]) were 0.841 (inactive) and 1.12, respectively. In addition, the cell count amounted to 8230 in assay [2] (setting [6]) and 9780 in assay [2] (setting [7]).
Consider `CCCCC[C@H](O)CC[C@H]1[C@H](O)CC(=O)[C@@H]1CCCCCCC(=O)O`, for which, in assay [3], the survival is 89 (inactive). The fold change was 0.898 (inactive) and 0.911 (inactive) in assay [2] (setting [4]); 0.955 and 1.31 in assay [2] (setting [5]). The cell count in assay [2] (setting [6]) was 5150 and 5260; in assay [2] (setting [7]), 5740 and 5770.
As for `CCC1OC(=O)[C@H](C)C(=O)[C@H](C)[C@@H](OC2O[C@H](C)C[C@H](N(C)C)[C@H]2O)[C@](C)(OC)C[C@@H](C)C(=O)[C@H](C)[C@H]2N(CCCCn3cnc(-c4cccnc4)c3)C(=O)OC12C` (stereo not given in full), in assay [1], the parasite load remaining was 141% (inactive) and 312% (inactive). Besides, the viability in assay [1] is 91.8% and 96.9%. Further, the fold change was 0.904 (inactive) in assay [2] (setting [4]) and 2.11 in assay [2] (setting [5]). The cell count in assay [2] (setting [6]) is 11200; in assay [2] (setting [7]), 12400.
Regarding `Oc1cc(O)c2c(c1)OC(c1ccc(O)c(O)c1)C(O)C2` (stereo not given), the parasite load remaining in assay [1] was 64.2% (inactive). For the same compound, in assay [1], the viability is 97%. Moreover, the fold change in assay [2] (setting [4]) was 0.908 (inactive); in assay [2] (setting [5]) it was 1.18. Further, the cell count in assay [2] (setting [6]) was 9500; in assay [2] (setting [7]) it was 10500.
Turning to `CCCCC[C@H](O)/C=C/[C@@H]1[C@H]2C/C(=C/CCCC(=O)O)O[C@H]2C[C@H]1O`, the survival in assay [3] is 102 (inactive). Moreover, the fold change in assay [2] (setting [4]) is 1.05 (inactive); in assay [2] (setting [5]), 1.16 and 1.02. In addition, the cell count in assay [2] (setting [6]) was 6320 and 6530; in assay [2] (setting [7]) it was 6040 and 6220.
